PubChem BioAssay AID493162 (ICCB-Longwood Screening Facility, Harvard Medical School, 2011)
Out of some 46,000 compounds screened, about 430 (0.93%) were called active. The sample holds actives, similar compounds and a random draw of the others, so the mix is not that of the screen. Rule as the data show it: active = normalized absorbance mostly below about 85% (no sharp cut-off); inactive = mostly above about 86%.

What follows are compounds tested on Vaccinia virus DNA polymerase (E9) processive complex (assay: vaccinia E9 polymerase processive synthesis inhibitors, primary screen, biochemical, absorbance (AID 493162)). Conditions: in vitro processive DNA synthesis, absorbance read-out; hits give low values; concentration not given here.

Q: With CCCCn1c(CCCNC(=O)CC)nc2ccccc21 as the compound, how does the normalized absorbance read?
A: 98.7% (inactive)

Q: For CN1CCN(c2nc(NCC3CCCO3)c3ccccc3n2)CC1 (centres undefined), which normalized absorbance is on record?
A: 98.7% (inactive)

Q: Cc1ccc(N2NC(=O)/C(=C/C=C/c3ccco3)C2=O)cc1C was tested. Which normalized absorbance did it give?
A: 99.9% (inactive)

Q: With C=CCSc1nc(N)cc(=O)[nH]1 as the compound, how does the normalized absorbance read?
A: 101% (inactive)

Q: C=CCN(C(=O)c1cccc2c1SCCC2=O)c1ccccc1 was tested. Which normalized absorbance did it give?
A: 113% (inactive)

Q: Which normalized absorbance does the source give for COc1ccc(-c2nnn(-c3cccc(C(F)(F)F)c3)c2N)cc1OC here?
A: 112% (inactive)

Q: With CN1CCc2ccccc2C1Cc1ccccc1NS(=O)(=O)c1cccc(C(F)(F)F)c1 (centres undefined) as the compound, how does the normalized absorbance read?
A: 97.1% (inactive)

Q: How did the normalized absorbance turn out when C=CCN1C(=O)/C(=C/c2ccc3c(c2)n(C)c(=O)n3C)C(=O)NC1=S was run?
A: 100% (inactive)

Q: Which normalized absorbance does the source give for Cc1nc(C)nc(N(Cc2ccccc2)Cc2ccccc2)n1 here?
A: 94.7% (inactive)

Q: How did the normalized absorbance turn out when CCOC(=O)c1cc2ccccc2nc1C was run?
A: 99.8% (inactive)

Q: For Cc1cc(Nc2ccc(Cl)cc2)n2c(nc3ccccc32)c1C#N, which normalized absorbance is on record?
A: 100% (inactive)

Q: How did the normalized absorbance turn out when O=C(O)c1ccc(NC(=O)C23CC4CC(CC(C4)C2)C3)cc1 was run?
A: 95.6% (inactive)

Q: O=C(O)CCc1cccnc1 was tested. Which normalized absorbance did it give?
A: 102% (inactive)

Q: Which normalized absorbance does the source give for CCOC(=O)Cc1nc(N)ncc1C(=O)OCC here?
A: 101% (inactive)

Q: With COc1ccc(C(=O)CSC2=C(C#N)C(c3cccs3)CC(=O)N2)cc1 (centres undefined) as the compound, how does the normalized absorbance read?
A: 101% (inactive)

Q: CC12CCC3C(CC=C4CC(OC5CCCCO5)CCC43C)C1CCC2=O (centres undefined) was tested. Which normalized absorbance did it give?
A: 100% (inactive)

Q: COc1ccc(-c2cc(-c3ccccc3)nc(SCC(N)=NC#N)c2C#N)cc1 was tested. Which normalized absorbance did it give?
A: 100% (inactive)

Q: For COc1cccc2c1C(=O)C1C(O)=C3C(=C(O)C1C2=O)C[C@@](O)(C(=O)CO)C[C@@H]3OC1CC(N)C(O)C(C)O1 (some centres undefined), which normalized absorbance is on record?
A: 7.8% (active)

Q: With CC(=O)Nc1ccc(C2N3CCCN23)cc1 (centres undefined) as the compound, how does the normalized absorbance read?
A: 100% (inactive)

Q: CCC(=O)Oc1ccc(Br)cc1/C=C1\Sc2ccccc2C1=O was tested. Which normalized absorbance did it give?
A: 99.9% (inactive)

Q: Which normalized absorbance does the source give for Cc1nc(SCC(=O)c2ccc(Cl)cc2)c(C#N)c(C)c1C here?
A: 99.7% (inactive)

Q: Which normalized absorbance does the source give for CCS(=O)c1nc2c(Br)cccc2[nH]1 (centres undefined) here?
A: 94.1% (inactive)

Q: COc1ccc(C2CC(=O)n3nc(-c4ccccc4)nc3S2)cc1OC (centres undefined) was tested. Which normalized absorbance did it give?
A: 100% (inactive)

Q: With Cc1ccc(-c2cn3nc(N4CCC(C(=O)NCCCN5CCCCC5)CC4)sc3n2)cc1 as the compound, how does the normalized absorbance read?
A: 104% (inactive)

Q: Which normalized absorbance does the source give for O=C(OCC(=O)N1CCCC1)c1ccc(Oc2ccccc2)cc1 here?
A: 94.5% (inactive)

Q: How did the normalized absorbance turn out when Cn1c(NCc2ccccc2)nc2ccccc21 was run?
A: 101% (inactive)

Q: With COc1ccc(Cl)cc1-n1c(SCc2cccc(Cl)c2)nnc1-c1cc2occc2n1C as the compound, how does the normalized absorbance read?
A: 108% (inactive)

Q: How did the normalized absorbance turn out when COc1cccc2c(=O)n(CC(=O)NCc3ccccc3)ccc12 was run?
A: 90% (inactive)

Q: OC1CCN(c2ncc(C(F)(F)F)cc2Cl)CC1 was tested. Which normalized absorbance did it give?
A: 105% (inactive)
